Source: PubChem BioAssay (several laboratories)
A selection: hits, their analogues and other compounds. The true share with any hit is near 4.6%.
SKKanGAS inh = S. pyogenes SKKanGAS growth inhibitors in kanamycin, primary screen, streptokinase expression inhibitor project, SKKanGAS strain, BacTiter-Glo luminescence; 6 h; inhibition, % at 7.5 µM; 300,000 tested, 1.3% active; AID 1662, 2009;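 active means mean replicate score, as percent of positive control median, at least 50; inconclusive means mean below 50 but one replicate at or above 50; inactive means mean and every replicate below 50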;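 further: strain carries kanamycin resistance gene driven by streptokinase promoter and grows in 40 µg/ml kanamycin; loss of luminescence reflects streptokinase promoter inhibition or plain growth inhibition; 0% = median of DMSO wells and 100% = positive control at its reference dose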
TIM10 inh = growth inhibitors of isogenic TIM10 control yeast, primary screen, counter-screen for tim10-1 yeast inhibitor project, luminescence, uHTS | 330,000 tested, 1.4% active | inhibition, % at 10 µM | S. cerevisiae TIM10 strain growth, BacTiter-Glo luminescence, 24 h | AID 463195, 2010;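 active means inhibition of 40% or more at the single tested concentration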;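 further: wild-type TIM10 isogenic control strain grown at permissive 25 °C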
tim10-1 inh = growth inhibitors of tim10-1 mutant yeast, primary screen, luminescence, uHTS; inhibition, % at 20 µM; 330,000 tested, 2.2% active; S. cerevisiae tim10-1 ts strain growth, BacTiter-Glo, 24 h; AID 463190, 2010;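 active means inhibition of at least 40%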;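 further: mutant grown at 25 °C; 0% = DMSO wells with yeast and 100% = wells holding no yeast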
PfHsp90 set2 = growth inhibition of PfHsp90-expressing yeast, primary screen, antimalarial PfHsp90 inhibitor project, S. cerevisiae, BacTiter-Glo luminescence, single point, set 2. BacTiter-Glo ATP, 48 h; yeast lacking PDR1 and PDR3 efflux regulators. inhibition, % at 9.4 µM. 310,000 tested, 0.32% active;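 active means every replicate shows inhibition above about 80%, whatever the replicate mean, limit read from the data; inconclusive means mean inhibition reaches the set limit but some replicate falls short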;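 further: 0% = DMSO neutral controls and 100% = 20 µM radicicol positive controls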
tim23-1 inh = growth inhibitors of tim23-1 mutant yeast, primary screen, luminescence, uHTS; AID 463212, 2010; 330,000 tested, 1.3% active; S. cerevisiae tim23-1 growth, BacTiter-Glo luminescence, 24 h; inhibition, % at 20 µM;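 active means growth inhibition of the mutant yeast at or above 50%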;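 further: temperature-sensitive mutant grown at 25 °C; plate controls were DMSO-treated mutant yeast for no effect and medium wells lacking yeast for full effect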
NLRP3 yeast inh = NALP3 inflammasome inhibitors in reconstituted yeast, primary screen, luminescence, uHTS | Yeast reconstituted NLRP3/ASC/caspase-1, beta-gal luminescence, 24 h | inhibition, % at 10 µM | 330,000 tested, 0.39% active | AID 2825, 2010;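 active means inhibition of 50% or more; inactive means inhibition below 50%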;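 further: plate controls were induced DMSO wells for no effect and uninduced yeast grown without galactose for full effect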
* = called active by the depositor; ? = inconclusive; nt = no result given.

SMILES	SKKanGAS inh	TIM10 inh	tim10-1 inh	PfHsp90 set2	tim23-1 inh	NLRP3 yeast inh
O=[N+]([O-])c1cc(-n2cnnn2)ccc1N1CCC(Cc2ccccc2)CC1	24	19	-6	104*	29	5
O=C(Nc1ccc(N2CCCC2)c(S(=O)(=O)Nc2cccc(C(F)(F)F)c2)c1)c1cccs1	52*	20	18	-36	24	-10
COc1cc(C(=O)NNC(=S)NC(=O)c2ccc(F)cc2)cc(OC)c1OC	83*	29	14	3	1	6
CCn1cc(C(=O)NCc2ccc3c(c2)OCO3)c(=O)c2cc(F)c(N3CCN(C(=O)c4ccco4)CC3)cc21	54*	8	24	-41	20	21
Fc1cccc2sc(Nc3nc4cc5c(cc4s3)OCCO5)nc12	42	9	8	8	16	23
CCCOC(=O)c1ccc(Oc2cn[nH]c2-c2ccc(OCC)cc2O)cc1	78*	22	28	98*	35	3
COCC(=O)Nc1cc(Cl)ccc1C	8	0	6	-21	1	-3
Cc1ccc(NC(=O)C(C)N=C2NS(=O)(=O)c3ccccc32)cc1F (centres undefined)	5	-13	-4	-2	5	3
COc1ccc(NC(=O)COC(=O)c2c3c(nc4ccccc24)CCCC3)cc1Cl	61*	30	20	-10	10	8
COC(=O)c1ccc2c(=O)[nH]c(COC(=O)c3c(-c4ccccc4Cl)noc3C)nc2c1	-3	13	14	9	1	12
CCC(=O)OCOc1ccc(/C=C2/CCC(CN(C)C)C2=O)cc1 (centres undefined)	nt	nt	nt	143*	nt	nt
CC(=O)NNC(=S)NCCc1ccccc1	-3	-22	13	5	4	2
Cc1cccnc1NCc1ccc(O)c2ncccc12	67*	31	19	nt	-20	-18
N#CC(C(=O)C12CC3CC(CC(C3)C1)C2)c1nc2ccccc2[nH]1 (centres undefined)	80*	9	12	-30	33	-2
COc1ccc(C2CC(C(F)(F)F)n3nc(C(=O)NCCCn4ccnc4)cc3N2)cc1OC (centres undefined)	2	4	9	22	-5	6
Cc1cccc(NC(=O)COC(=O)CN2CCCCCC2=O)c1C	nt	-7	6	-4	9	9
Cc1cc(N/N=C/c2ccc(Cl)cc2Cl)nc(NCc2ccccc2)n1	92*	27	38	0	47	35
CSc1nc2ccc(NS(=O)(=O)c3ccccc3F)cc2s1	3	24	22	-8	35	17
COc1ccc(C(=O)Nc2c3c(nn2-c2ccc(Cl)cc2)CS(=O)(=O)C3)cc1	-4	6	5	14	9	18
Nc1cccc([N+](=O)[O-])c1	10	7	10	-3	8	15
S=c1[nH]nc(COc2ccccc2)n1/N=C/C=C/c1ccccc1	-12	20	16	-2	7	22
CC1=C/C(=N\OS(=O)(=O)c2ccccc2)C(C(C)C)=CC1=O	nt	nt	nt	104*	nt	nt
S=c1[nH]c(-c2ccccc2)cn1/N=C/c1cccc2ccccc12	57*	32	14	-44	23	5
Cc1ccc2nc(-c3ccc(NS(=O)(=O)c4ccc(F)cc4)cc3)sc2c1	76*	16	32	109*	32	39
CCCCC(=O)NC(=S)NNC(=O)c1ccc(Cl)cc1Cl	90*	nt	nt	-5	nt	nt
SMILES	SKKanGAS inh	TIM10 inh	tim10-1 inh	PfHsp90 set2	tim23-1 inh	NLRP3 yeast inh
Cn1c(N)c(C(=O)COC(=O)COc2cc(Cl)c(Cl)cc2Cl)c(=O)n(C)c1=O	nt	-8	-3	-28	6	21
COC(=O)c1cc(Cn2nc(C(=O)O)c3ccccc3c2=O)oc1C	-7	5	-3	-12	5	1
CCCC(=O)N1CCN(c2ccc(NC(=O)C(C)(C)C)cc2Cl)CC1	-14	-12	23	6	7	-10
OCCCn1c(C2CCCN2c2nc(-c3ccc(F)cc3)cs2)nc2cc(C(F)(F)F)ccc21 (centres undefined)	33	-36	5	nt	18	26
CC(C)=CCCC1(C)C=Cc2c(c(C)cc3c2[nH]c2cc(O)ccc23)O1 (centres undefined)	107*	-3	21	51	22	3
COc1ccc(S(=O)(=O)n2ccc(-c3cnc(-c4ccccc4)s3)n2)cc1	-22	16	15	13	26	18
C=C(C)CNC(=S)NNC(=O)CCn1c2ccc(Cl)cc2c2cc(Cl)ccc21	74*	23	22	-9	9	21
O=C(COc1cccc(NC(=O)c2ccccc2)c1)c1ccccc1	-19	-10	3	13	9	0
O=C(NC(=S)N1CCN(c2ccc(F)cc2)CC1)C12CC3CC(CC(C3)C1)C2	51*	-8	13	-11	-5	20
CCOC(=O)c1cc2c(nc1C)-c1cc(Cl)cc(Cl)c1OC2O (centres undefined)	nt	23	22	-15	-8	-13
COc1ccc(CC(=O)Nc2nnc(SCC(=O)NCc3ccco3)s2)cc1OC	2	1	7	4	-14	4
CCOc1cc(/C=C2/NC(=O)N(Cc3ccccc3F)C2=O)ccc1O	1	13	33	8	15	8
COc1ccc(C(=O)OCC(=O)Nc2nnc(-c3ccccc3)o2)cc1	59*	-16	-6	-16	9	9
CC(C)=C[C@@H]1C[C@H](C)[C@H]2CC[C@H](C)c3c(O[C@@H]4O[C@@H](C)[C@@H](O)[C@@H](O)[C@@H]4O)c(O)c(C)c1c32	nt	-4	25	105*	16	11
COc1cc2ccccc2nn1	-5	11	-19	14	2	10
COc1cc(C2CC(=O)c3c(O)cc(O)cc3O2)ccc1O (centres undefined)	0	13	24	3	9	-3
COc1ccc(Sc2ccc(NC(=O)c3ccccc3Cl)cc2C#N)cc1	52*	14	5	17	25	4
O=[N+]([O-])c1ccc(/C=N/Nc2ncccc2[N+](=O)[O-])s1	12	14	23	2	3	1
COc1cc(C(=O)NC(=S)NNC(=O)c2ccc3c(c2)OCO3)cc(OC)c1OC	70*	7	15	13	9	19
CC(=O)c1ccc(N2CCC(c3cc(-c4ccc(Cl)cc4)n[nH]3)CC2)c([N+](=O)[O-])c1	88*	38	33	-62	19	5
CCC(C)c1ccccc1NS(=O)(=O)c1cnn(CC)c1 (centres undefined)	53*	2	5	6	9	19
Clc1ccccc1C(c1ccccc1)(c1ccccc1)n1ccnc1	50*	-103	-177	90*	-23	4
CC(/C=C1\SC(=S)N(CCCC(=O)Nc2ccc(C(=O)O)cc2)C1=O)=C\c1ccccc1	121*	15	18	-12	19	11
